Laboratory results from PubChem BioAssay (NCATS).
Values joined by “and” are separate entries in the source; they are usually repeats but may differ in a detail not shown here. Equal values may be shown once. Inconclusive results are not listed. Active and inactive are the calls of the source. Unless noted, no rule for the calls is given here.

Experiments:
[1] = qHTS profiling for inhibitors of Plasmodium falciparum (3D7) proliferation (AID 743322);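 also: infected erythrocytes exposed to compound for 72 h before lysis; 100% = DMSO vehicle wells and 0% = 0.29 µM artemisinin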; details: P. falciparum 3D7 proliferation; at 28.7 µM (top of the series)
In short: (§1)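 Parasite DNA was quantified by SYBR Green I fluorescence (ex 485, em 535 nm) after overnight lysis in saponin/Triton buffer at room temperature. Cultures at 0.3% parasitemia and 2.5% hematocrit were first exposed to compound for 72 h at 37 C; signals were normalised to artemisinin (0.29 uM) and vehicle wells.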

[2] = qHTS profiling for inhibitors of Plasmodium falciparum (DD2) proliferation (AID 743323); details: lower = more inhibition; at 28.7 µM (top of the series)
In short: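 Parasite DNA quantified by SYBR Green fluorescence (ex 485, em 535 nm) after saponin/Triton lysis and overnight dark incubation. Cultures: 0.3% parasitemia, 2.5% hematocrit, 72 h, 37 C; data scaled between DMSO and 0.29 uM artemisinin.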

[3] = qHTS profiling for inhibitors of Plasmodium falciparum (HB3) proliferation (AID 743324; active = well fitted curve in the direction sought with a large enough effect; an effect the other way counts as inactive or inconclusive;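 also: 100% = DMSO vehicle wells and 0% = artemisinin-treated control wells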); details: Plasmodium falciparum HB3 blood-stage proliferation; at 28.7 µM (top of the series)
In short: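 SYBR Green fluorescence (485 ex/535 em) of lysed cultures, incubated overnight at room temperature in the dark, quantifies parasite DNA. Infected erythrocytes at 0.3% parasitemia and 2.5% hematocrit were exposed 72 h; values normalized to DMSO and 0.29 uM artemisinin controls.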

[4] = qHTS profiling of the MIPE4 collection as inhibitors of Plasmodium falciparum (3D7) proliferation (AID 743344);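 also: scaled between DMSO vehicle wells and 0.29 µM artemisinin as full inhibition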; details: P. falciparum 3D7 in erythrocytes, SYBR Green DNA fluorescence, 72 h; at 28.5 µM (top of the series) unless noted
In short: as §1

[5] = qHTS profiling of the MIPE4 collection as inhibitors of Plasmodium falciparum (DD2) proliferation (AID 743345); details: P. falciparum Dd2 in erythrocytes, SYBR Green DNA, 72 h; at 28.5 µM (top of the series) unless noted
In short: as §1

[6] = qHTS profiling of the MIPE4 collection as inhibitors of Plasmodium falciparum (DD2) proliferation (Rep 2) (AID 743346); details: P. falciparum Dd2 in erythrocytes, SYBR Green DNA, 72 h; at 28.5 µM (top of the series) unless noted
In short: as §1

[7] = qHTS profiling of the MIPE4 collection as inhibitors of Plasmodium falciparum (HB3) proliferation (AID 743347);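 also: plate controls were DMSO vehicle wells for no effect and artemisinin wells for full effect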; details: P. falciparum HB3 in erythrocytes, SYBR Green DNA, 72 h; at 28.5 µM (top of the series) unless noted
In short: as §1

[8] = High-throughput drug toxicity screening in the BPDCN cell line Gen2.2 (AID 1224824); details: Gen2.2 BPDCN cells; at 45.8 µM (top of the series) unless noted;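 also: cells exposed to compounds for 48 h before reading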
In short: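 CellTiter-Glo luminescence after 48 h compound exposure of Gen2.2 cells; percent activity set with DMSO as 100% and bortezomib (9.2 uM final) as 0%. Cells seeded at 500 per well, RPMI + 10% FBS, 37 °C.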

[9] = High-throughput drug toxicity screening in the BPDCN cell line Cal-1 (AID 1224825); details: Cal-1 BPDCN cell viability, qHTS; at 45.8 µM (top of the series) unless noted
In short: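 Percent activity derived from CellTiter-Glo luminescence, scaling DMSO to 100% and 9.2 uM final bortezomib to 0%. BPDCN Cal-1 cells (500/well, RPMI plus 10% FBS) incubated with compounds 48 hours at 37C before reading.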

[10] = qHTS assay for measurement of the activity of small molecule inhibitors on Zika virus induced Caspase-3 activity in human iPSC derived neural progenitor cells (hNPCs) (AID 1224857; active = well fitted curve in the direction sought with a large enough effect; an effect the other way counts as inactive or inconclusive; also: nearly all actives have a fitted effect of over 65% in size; also: potency is read from the fitted curve at half-maximal effect)
In short: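 After overnight (16–20 h) culture at 350 cells/well, hNPCs get compound, then ZIKV 2 FFU/cell one hour later. Six hours on, Caspase-Glo 3/7 is added and luminescence measured.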

SMILES	remaining parasite growth % (stronger effect = lower value) [1]	activity, percent of control [2]	remaining proliferation (% of control), lower = more inhibition [3]	parasite growth, % of DMSO control [4]	parasite growth remaining, % of DMSO control (lower = more inhibition) [5]	parasite growth, % of control (lower = inhibition) [6]	growth, % of control [7]	cell viability, % of control (lower = more cytotoxic) [8]	viability (% of control) [9]	Potency [10]
CO[C@@H](C(=O)N1Cc2[nH]nc(NC(=O)c3ccc(N4CCN(C)CC4)cc3)c2C1)c1ccccc1	5.46%	24.6%	7.25%	6.06%	12.3%	10.5%	3.96%	134%	6.89%	inactive
CN1C[C@H]2c3ccccc3Oc3ccc(Cl)cc3[C@@H]2C1	–	–	–	–	–	–	–	54.1%	73.9%	–
CCOC1OC(=O)C[C@H]1NC(=O)[C@@H]1CCCN1C(=O)[C@@H](NC(=O)c1ccc(N)c(Cl)c1)C(C)(C)C (stereo not given in full)	–	–	–	–	–	–	–	49.8%	–	–
O=c1cc(CN2CCOCC2)occ1OCCCCCSc1ccnc2cc(C(F)(F)F)ccc12	28.8%	26.8%	17.5%	36.7%	56.7%	33.6%	12.1%	186%	75.4%	inactive
CC[C@H]1OC(=O)[C@H](C)[C@@H](O[C@H]2C[C@@](C)(OC)[C@@H](O)[C@H](C)O2)[C@H](C)[C@@H](O[C@@H]2O[C@H](C)C[C@H](N(C)C)[C@@H]2O)[C@](C)(O)C[C@@H](C)CN(C)[C@H](C)[C@@H](O)[C@]1(C)O	11.3%	19.2%	31.5%	33.2%	24.6%	14%	59%	184%	120%	inactive
CN(C)C1CCN(C(=O)c2ccc(NC(=O)Nc3nc(N4CCOCC4)nc(N4CCOCC4)n3)cc2)CC1	0.246%	2%	2.09%	5.78%	7.83%	9.5%	4.82%	6.71%	12.5%	inactive
O=C1C(Cl)=C(NCCN2CCOCC2)C(=O)c2ncccc21	34.6%	17.3%	26.6%	15.2%	18%	16%	10.3%	2.36%	0.784%	2.35 µM (active)
CC(C)OC(=O)C(C)(C)Oc1ccc(C(=O)c2ccc(Cl)cc2)cc1	–	–	–	–	–	–	–	250%	119%	–
O=C(CCCCCCC(=O)Nc1ccccc1)NO	–	–	–	–	–	–	–	171%	–	–
CNC(=O)c1ccccc1Sc1ccc2c(C=Cc3ccccn3)n[nH]c2c1	–	–	–	–	–	–	–	311%	28.2%	–
O=C(Nc1cc(Cl)cc2c1[nH]c1cnccc12)c1cccnc1	-0.264%	7.04%	0.746%	5.73%	15.5%	10.7%	3.51%	67.6%	97.7%	inactive
OC[C@H]1O[C@@H](n2cnc3c2NC=NC[C@@H]3O)C[C@H]1O	97.1%	106%	99.7%	81.4%	92.5%	146%	97.8%	188%	109%	inactive
Clc1ccc(-c2nc3sccn3c2C=NOCc2ccc(Cl)c(Cl)c2)cc1	110%	101%	103%	30.7%	51.5%	122%	43.2%	111%	116%	inactive
COc1cc2ncnc(Nc3ccc(F)c(Cl)c3)c2cc1OCCCN1CCOCC1	–	–	–	–	–	–	–	14.5% [at 92.2 µM]	–	–
O=C(N[C@@H](c1ccccc1)[C@@H]1CCCCN1)c1cccc(C(F)(F)F)c1Cl	52.4%	16.6%	29.7%	9.06%	8.97%	26.8%	8.07%	87.4%	24.7%	inactive
N#Cc1ccc(NC(=O)Nc2ccccc2Br)c2n[nH]nc12	66.9%	69.6%	37.3%	7.67%	65.9%	21.8%	7.81%	183%	14.7%	inactive
CC(C)(C(=O)NCC(F)(F)C(F)(F)F)C(=O)N[C@@H]1C(=O)Nc2ccccc2-c2ccccc21	5.09%	4.91%	-0.0337%	8.18%	9.25%	11.3%	10.3%	71.1%	5.17%	inactive
CC(C)(C)c1cc(C(=O)O)c(NC(=O)Nc2ccc3[nH]ncc3c2)s1	97%	95.5%	70.8%	74.4%	93.1%	–	69.6%	134%	110%	inactive
COc1cccc2c1CCCC2CCCN1CCN(C2CCCCC2)CC1 (stereo not given)	-0.577%	3.08%	1.97%	6.86%	54.8%	16.3%	5.02%	165%	11.1%	inactive
CC=CCC=CCCC(=O)[C@H]1O[C@@H]1C(N)=O	–	–	–	–	–	–	–	7.55%	15.5%	inactive
CCOC(CN1C(=O)[C@](CC(=O)Nc2ccc(C)cc2)(NC(=O)Nc2ccc(C)cc2)c2ccccc21)OCC	4.05%	23.7%	10.1%	14%	38.2%	26.1%	15.7%	45.2%	46.4%	inactive
O=c1cc(N2CCOCC2)oc2c(-c3cccc4c3sc3ccccc34)cccc12	3.79%	10.6%	5.89%	11.6%	28.4%	25.8%	7.93%	2.51%	3.76%	inactive
O=C(Nc1ccccc1-c1cn2c(CN3CCNCC3)csc2n1)c1cnc2ccccc2n1	-2.01% and -0.108%	-0.76% and -0.434%	-2.58% and -1.42%	5.22%	5.73%	–	3.22%	2.56%	1.48%	18.7 µM (active)
